Here are results for 36 molecules from PubChem BioAssay (NCATS).

Records with an inconclusive call do not appear. A call without a number means that no potency is given here. Activity calls are given as the source filed them. Calls come from the whole dose curve; as a rule, active = well fitted curve in the direction sought with a large enough effect; inconclusive = small, poorly fitted or top-dose-only effect, or another doubt; inactive = no such curve, though single readings can be large; an effect the other way counts as inactive or inconclusive.

The target in assay [1] is Aldehyde dehydrogenase, mitochondrial (Homo sapiens) (UniProt P05091). Description: qHTS for Inhibitors of the Aldehyde Dehydrogenase Family (ALDH2) Primary screen (AID 2061308). Note: nearly all actives have a fitted effect of over 55% in size.
Assay [2] deals with Retinaldehyde dehydrogenase 3 (Homo sapiens) (UniProt P47895). Description: qHTS for Inhibitors of the Aldehyde Dehydrogenase Family (ALDH1A3) Primary screen (AID 2061315).

As to `O=C1NC2=C(C(=O)CCC2)C(c2ccccc2Cl)N1` (configuration not stated), the Potency entry in assay [1] and in assay [2] was “inactive” each time.
`O=C1CCc2cc(S(=O)(=O)Nc3ccc(Cl)cc3)ccc2N1`: the Potency entry in assay [1] and in assay [2] was “inactive” each time.
In the case of `COc1cccc(C2c3c(ncn(-c4ccccc4C)c3=N)Oc3ccc4ccccc4c32)c1` (configuration not stated), the Potency entry in assay [1] and in assay [2] was “inactive” each time.
For `CC1(C)CC[C@]23CO[C@@]4(CCC5[C@@]6(C)CC[C@H](O[C@@H]7OC[C@H](O[C@@H]8O[C@H](CO)[C@@H](O)[C@H](O)[C@H]8O[C@@H]8OC[C@@H](O)[C@H](O)[C@H]8O)[C@H](O)[C@H]7O[C@@H]7O[C@H](CO)[C@@H](O)[C@H](O)[C@H]7O)[C@@](C)(CO)C6CC[C@@]5(C)[C@]4(C)C[C@H]2O)[C@@H]3C1` (some centres not stated), the Potency result in assay [1] and in assay [2] was “inactive” in each case.
In the case of `O=S(=O)(c1ccsc1)N1CCN(c2nc(-c3cccs3)nc3ccccc23)CC1`, the Potency entry in assay [1] and in assay [2] was “inactive” throughout.
With `CC(C)(C)c1ccc(C(=O)NCC(=O)OC(C(=O)Nc2cc(C(F)(F)F)ccc2Cl)c2ccccc2)cc1` (configuration not stated), the Potency entry in assay [1] and in assay [2] was “inactive” each time.
For the molecule `COc1ccc([S+](=O)([O-])N2CCN([S+](=O)([O-])c3ccc4c(c3)OCCO4)CC2)c(OC)c1`, the Potency result in assay [1] and in assay [2] was “inactive” in each case.
For `CCCCNc1nc(C)nc2c1nc(-c1ccccc1)n2CCN1CCCC1`, the Potency entry in assay [1] and in assay [2] was “inactive” throughout.
For the molecule `COc1cc(Nc2nc(-c3ccncc3)nc3ccccc23)ccc1F`, the Potency result in assay [1] and in assay [2] was “inactive” throughout.
Consider `CC(=O)c1ccc(N2CCN(S(=O)(=O)c3ccc4c(c3)CC(C)N4C(C)=O)CC2)cc1` (configuration not stated), for which the Potency entry in assay [1] and in assay [2] was “inactive” each time.
With `N#Cc1ccccc1S(=O)(=O)N1CCN(S(=O)(=O)c2ccc3c(c2)OCCO3)CC1`, the Potency result in assay [1] and in assay [2] was “inactive” throughout.
In the case of `Cc1cccc(S(=O)(=O)N2CCN(S(=O)(=O)c3ccc4c(c3)OCCO4)CC2)c1`, the Potency entry in assay [1] and in assay [2] was “inactive” throughout.
For `O=C(O)c1ccncc1Nc1nn(CCN2CCC(F)(F)CC2)c2ccc(F)cc12`, the Potency entry in assay [1] and in assay [2] was “inactive” in each case.
`O=C(Nc1cccnc1)C1CCCCC1`: the Potency entry in assay [1] and in assay [2] was “inactive” each time.
With `COc1cccc(-c2csc(NC(=O)c3ccncc3NS(=O)(=O)c3ccc(C)cc3)n2)c1`, the Potency entry in assay [1] and in assay [2] was “inactive” each time.
Regarding `O=C(Nc1ccc(Cl)c(C(F)(F)F)c1)Nc1nnc(-c2cccnc2)s1`, the Potency result in assay [1] and in assay [2] was “inactive” each time.
As for `Cc1cn([C@H]2C[C@H](N[S+](=O)([O-])Cc3cccc(Cl)c3)[C@@H](CO)O2)c(=O)[nH]c1=O`, the Potency entry in assay [1] and in assay [2] was “inactive” in each case.
`O=C(/C=C/c1cccs1)Nc1cccc([S+](=O)([O-])Nc2ccccc2F)c1`: the Potency result in assay [1] and in assay [2] was “inactive” in each case.
With `N#Cc1ccc(-c2nc(NCc3ccc(-c4ccnc(C(F)(F)F)c4)cc3)c3ccccc3n2)cc1`, the Potency result in assay [1] and in assay [2] was “inactive” in each case.
In the case of `NC(=O)c1cnc(N[C@@H]2CCCC[C@H]2N)nc1Nc1cccc(-n2nccn2)c1`, the Potency result in assay [1] and in assay [2] was “inactive” throughout.
Consider `Cc1cc2c(s1)c1cnn(Cc3ccccc3F)c(=O)c1n2Cc1ccccc1F`, for which the Potency entry in assay [1] and in assay [2] was “inactive” throughout.
As to `CCCCCC1CCC(C(=O)Nc2ccc(S(=O)(=O)Nc3nccs3)cc2)CC1` (configuration not stated), the Potency entry in assay [1] and in assay [2] was “inactive” each time.
As for `Cc1ccc(N2CCC(CNc3nc(-c4ccccc4C(C)C)ncc3C)CC2)cn1`, the Potency result in assay [1] and in assay [2] was “inactive” in each case.
As to `O=S1(=O)N=C(Oc2cccc(Br)c2)c2ccccc21`, the Potency entry in assay [1] and in assay [2] was “inactive” in each case.
For the molecule `CCCCN(C)C(=O)Cn1nc(-c2ccccc2C)ccc1=O`, the Potency entry in assay [1] and in assay [2] was “inactive” each time.
For the molecule `O=S(=O)(c1ccc2c(c1)OCCO2)N1CCN(S(=O)(=O)c2cccc[n+]2[O-])CC1`, the Potency result in assay [1] and in assay [2] was “inactive” in each case.
`COc1ccccc1NC(=O)C1=C(C)NC(Nc2nc3ccccc3o2)=NC1c1ccccc1Br` (configuration not stated): the Potency entry in assay [1] and in assay [2] was “inactive” in each case.
With `O=S1(=O)N=C(Oc2cccc(C(F)(F)F)c2)c2ccccc21`, the Potency result in assay [1] and in assay [2] was “inactive” in each case.
For the molecule `CCNC(=O)C1CCC(C(=O)Nc2ccc([S+](=O)([O-])Nc3nccs3)cc2)CC1` (configuration not stated), the Potency entry in assay [1] and in assay [2] was “inactive” in each case.
On to `Cc1cc(NS(=O)(=O)c2ccc3c(c2)CCC(=O)N3)ccc1Cl`, for which the Potency result in assay [1] and in assay [2] was “inactive” throughout.
Turning to `CCc1ccc2oc(NC3=NC(c4[nH]ncc4Cl)C4=C(CCCC4=O)N3)nc2c1` (configuration not stated), the Potency entry in assay [1] and in assay [2] was “inactive” each time.
As to `O=C1CCCC2=C1C(c1[nH]ncc1Cl)NC(=NCc1nccs1)N2` (configuration not stated), the Potency result in assay [1] and in assay [2] was “inactive” each time.
Regarding `Cn1nnnc1Sc1ncnc2scc(-c3ccccc3C#N)c12`, the Potency entry in assay [1] and in assay [2] was “inactive” in each case.
As to `C[C@@]12CC[C@@H]3[C@@](CC[C@H]4[C@@]3(C)CCC[C@@]4(C)C(=O)O)(CC1=O)C2`, the Potency result in assay [1] and in assay [2] was “inactive” throughout.
Regarding `CCCn1ncc(CN2CCCC(C(=O)c3cccc(OC(C)C)c3)C2)c1C` (configuration not stated), the Potency entry in assay [1] and in assay [2] was “inactive” in each case.
Regarding `C[C@@H]1CC[C@]2(C(=O)O)CC[C@]3(C)C(=CCC4[C@@]5(C)C[C@@H](O)[C@H](O)[C@@](C)(CO)C5CC[C@]43C)C2[C@H]1C` (some centres not stated), the Potency result in assay [1] and in assay [2] was “inactive” in each case.
